# KCNQ2 inh: blocks the rat KCNQ2 potassium channel. O88943. CHO-K1 KCNQ2, FluxOR thallium flux, 20 min; hits give low values. B-score at 10 µM. hit rate 1.1% among 310,000;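 active means fluorescence ratio B-score at most minus 3 library SDs, with starting brightness B-score within 2 library SDs, cut at about -5.5 in these data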
# KCNQ2 pot: enhances the rat KCNQ2 potassium channel; O88943; CHO-K1 KCNQ2, FluxOR thallium flux fluorescence; hits give high values; hit rate 0.54% among 310,000; B-score at 10 µM; AID 2239;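 active means fluorescence ratio B-score at least 3 SD of library B-scores, with initial fluorescence B-score within 3 of them, cut at about 5.3 in these data; same plate scores as AID 2156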;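 further: B-score of peak minus minimum over baseline fluorescence ratio after K+ and Tl+ stimulus; positive B-score means potentiation of KCNQ2 with more thallium influx and brighter signal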
# KCNQ2 inh conf: rat KCNQ2 channel inhibition, confirmatory screen; KCNQ2-expressing cells, thallium flux; hits give low values; activity change, negative = inhibition, % at 10 µM; shares compounds with KCNQ2 inh; hit rate 57% among 1,000
# KCNQ1 spec: human KCNQ1 activity in KCNQ2 inhibitor specificity screen; shares compounds with KCNQ2 inh; KCNQ1-expressing cells, FluxOR thallium flux fluorescence; hits give low values; activity change, negative = inhibition, % at 10 µM; hit rate 15% among 1,000; AID 493026;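 active means activity change at least 3 SD of negative controls below their mean in both duplicate wells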;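 further: CHO cells stably transfected with KCNQ1 and depolarized by potassium stimulus; peak minus minimum fluorescence over baseline after thallium addition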
# Target sequence (P51787 whole entry, looked up): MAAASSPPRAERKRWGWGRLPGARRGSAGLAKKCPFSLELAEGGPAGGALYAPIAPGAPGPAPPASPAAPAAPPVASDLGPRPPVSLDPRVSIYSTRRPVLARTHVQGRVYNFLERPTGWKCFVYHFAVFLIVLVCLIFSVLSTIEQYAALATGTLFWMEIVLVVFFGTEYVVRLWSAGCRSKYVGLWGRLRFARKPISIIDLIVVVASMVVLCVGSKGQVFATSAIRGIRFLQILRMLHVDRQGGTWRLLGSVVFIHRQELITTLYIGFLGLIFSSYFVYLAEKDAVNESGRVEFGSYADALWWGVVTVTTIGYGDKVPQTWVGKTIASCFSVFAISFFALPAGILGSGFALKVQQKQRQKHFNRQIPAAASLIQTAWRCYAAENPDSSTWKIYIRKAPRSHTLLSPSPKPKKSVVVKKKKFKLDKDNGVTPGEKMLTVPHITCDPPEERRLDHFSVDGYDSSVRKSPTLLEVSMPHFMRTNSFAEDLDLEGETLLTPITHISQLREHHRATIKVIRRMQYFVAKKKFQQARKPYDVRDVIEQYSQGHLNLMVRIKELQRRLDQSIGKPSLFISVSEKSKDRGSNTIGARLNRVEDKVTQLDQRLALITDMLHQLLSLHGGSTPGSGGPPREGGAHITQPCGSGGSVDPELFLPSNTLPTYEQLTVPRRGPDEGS
# CHO parental ctr: KCNQ2 inhibitor counter-screen hit in parental CHO cells | thallium flux counter-screen; hits give low values | shares compounds with KCNQ2 inh | AID 493029 | activity change, % at 10 µM | hit rate 14% among 1,000
# KCNQ2 inh confirm: blocks rat KCNQ2 current in automated patch clamp; shares compounds with KCNQ2 inh; KCNQ2-expressing cells; calls only at 10 µM; hit rate 49% among 550; AID 588531
# A number is an active result; – = inactive; · = not tested or not shown; + = active, no number. An excerpt weighted towards active compounds, which were near 1.6% of everything screened. Unless noted, how the calls were made is not given here.
SMILES,KCNQ2 inh,KCNQ2 pot,KCNQ2 inh conf,KCNQ1 spec,CHO parental ctr,others
O=C(/C=C/c1ccccc1Cl)c1cccnc1,-8,–,-36%,-32%,-32%,KCNQ2 inh confirm=–
Cc1c(C(=O)Nc2cccc(F)c2)cnn1-c1ccccc1,–,·,·,·,·,
CCN1CCN(CCNC(=O)c2ccc(/C=C3/Sc4ccccc4N(Cc4ccccc4C)C3=O)cc2)CC1,-13,–,–,–,–,
CCCCNC(=O)NNC(=O)c1cc(C)on1,–,–,·,·,·,
COc1ccc(C(=O)NC(Cc2c[nH]c3ccccc23)C(=O)O)cc1 (stereo not drawn),–,·,·,·,·,
Cc1ccc(CCNC(=O)c2sc3nc4n(c(=O)c3c2C)CCC4)cc1,–,·,·,·,·,
C=CCSC(=C(C#N)C#N)c1cc2c([nH]1)CCCC2,–,·,·,·,·,
COc1ccc(-c2c[n+]3c4n2CCCCC4=C(c2ccc(Br)cc2)C3)cc1,-8.7,–,-33%,–,–,KCNQ2 inh confirm=–
COc1ccc(CN2CCC(Oc3ccc(C(=O)N4CCCC4)cc3)CC2)c(F)c1,–,·,·,·,·,
O=C(CCc1ccccc1)c1ccc2c(c1)OCCCO2,–,·,·,·,·,
O=C(NCc1cccnc1)/C(=C\c1ccc(-c2ccc(Br)cc2)o1)S(=O)(=O)c1ccccc1,–,·,·,·,·,
O=C(NCC(c1ccco1)N1CCc2ccccc21)c1ccccc1 (stereo not drawn),–,·,·,·,·,
COc1cccc(OC)c1OCc1cc(C2C3CCCC=C3C(C#N)=C(N)C2(C#N)C#N)c(C)cc1C (stereo not drawn),-11,–,–,–,–,
O=C(COc1ccccc1)OC(C(=O)c1ccccc1)c1ccccc1 (stereo not drawn),–,–,·,·,·,
COc1cc(C(=O)Nc2ccc(NC(=O)c3ccccc3Cl)nc2)cc(OC)c1OC,–,–,·,·,·,
O=C(C1CC2C=CC1C2)N1CCN(c2ccccc2)CC1 (stereo not drawn),–,·,·,·,·,
C[C@@H](NC(=O)c1nc[nH]c1C(=O)NCC(=O)OCc1ccccc1)c1ccccc1,–,·,·,·,·,
O=C(NCCn1cc(SCc2ccc(F)cc2)c2ccccc21)c1ccccc1F,-9.1,–,–,–,–,
CCCOc1ccc(-c2c(C(=O)N/N=C(\C)c3cccs3)nnn2-c2nonc2N)cc1,–,·,·,·,·,
Cn1c(N)c(C(=O)c2ccc(Cl)cc2)c(=O)n(C)c1=O,–,–,·,·,·,
COc1ccccc1N1CCN(c2nc(C)nc3c2oc2ccccc23)CC1,-6.9,–,–,–,–,
COc1ccc(OCc2cc(C(=O)NCCN3CCCc4ccccc43)no2)c(Cl)c1,–,·,·,·,·,
CCOc1ccc(NC(=O)CNC(=O)c2ccc([N+](=O)[O-])cc2)cc1,–,·,·,·,·,
CCOC(=O)c1cnc2ccc(C)cc2c1Sc1ccccc1,-7.1,–,-28%,–,–,KCNQ2 inh confirm=+
COc1cc(CC(=O)OCC(=O)N2C(C)CCCC2C)cc(OC)c1OC (stereo not drawn),–,·,·,·,·,
SMILES,KCNQ2 inh,KCNQ2 pot,KCNQ2 inh conf,KCNQ1 spec,CHO parental ctr,others
Cc1ccc(C)c(NC(=O)c2ccccc2O)c1,–,–,·,·,·,
CCN1CCN(C(=O)C2CCC(=O)N(Cc3cccc(C(F)(F)F)c3)C2)CC1 (stereo not drawn),–,–,·,·,·,
O=C(CC12CC3CC(CC(C3)C1)C2)Nc1ccc(C(=O)O)cc1,–,·,·,·,·,
O=C(COC(=O)CCSc1ccc(Cl)cc1)NCc1ccco1,-8.1,–,–,–,–,
COc1cc(NC(=O)c2csc(-c3ccncc3)n2)cc(C(=O)Nc2cccc(C(F)(F)F)c2)c1,-6.9,–,-20%,–,–,KCNQ2 inh confirm=–
O=C(Nn1c(SCc2cccc([N+](=O)[O-])c2)nc2ccccc2c1=O)c1ccccc1,-8.9,–,-38%,-40%,-32%,KCNQ2 inh confirm=+
Cc1ccc(NC(=O)CNC(=O)c2ccco2)nc1,–,·,·,·,·,
COc1ccc(C2=NN(C(=O)c3ccco3)C(c3ccco3)C2)cc1OC (stereo not drawn),–,·,·,·,·,
COc1ccc2[nH]c(=O)c(C(c3nnnn3C3CCCCC3)N3CCN(C)CC3)cc2c1 (stereo not drawn),–,·,·,·,·,
CC(C)Cn1c(O)c(N=NC(=O)c2cccc(S(=O)(=O)N3CCCCC3)c2)c2ccccc21,-9.29,–,–,–,–,
Cc1ccccc1OCC(=O)Nc1ccccc1N1CCCCC1,-10.5,–,-26.0%,–,–,KCNQ2 inh confirm=+
CN(C)NC(=S)NC1CCS(=O)(=O)C1 (stereo not drawn),–,·,·,·,·,
O=C(NC1CCCCCC1)C1CCC(=O)N(Cc2ccccc2F)C1 (stereo not drawn),–,–,·,·,·,
Cc1ccc(CN2CCN(/N=C/c3ccc(C(=O)O)cc3)CC2)c(C)c1,-7.3,–,-26%,–,–,KCNQ2 inh confirm=+
COc1ccc(Nc2nnc(SCc3cc([N+](=O)[O-])cc4c3OCOC4)s2)cc1,–,·,·,·,·,
Cc1ccc(-c2cc(C(=O)N3CCCCC3)c3ccccc3n2)cc1C,-9.3,–,-36%,–,–,KCNQ2 inh confirm=+
COc1ccc(NC2SC(=O)N(C)C2=O)cc1 (stereo not drawn),–,–,·,·,·,
Cc1cccc(C)c1NC(=O)C1CCCN1C(=O)Nc1cccc(F)c1 (stereo not drawn),–,·,·,·,·,
COc1ccc(N2C(C(C)=O)=NN(c3ccccc3)C2c2cccs2)cc1 (stereo not drawn),-7.2,–,-32%,-37%,-25%,KCNQ2 inh confirm=–
CN(C)S(=O)(=O)c1ccc(N2CCCC2)c(C(=O)NC2CCC(O)CC2)c1 (stereo not drawn),–,·,·,·,·,
CCOC(=O)C1=C(N)OC2=C(C(=O)CC(C)(C)C2)C1c1ccoc1 (stereo not drawn),–,–,·,·,·,
Cc1ccc(S(=O)(=O)N(CC(=O)NC2CC2)c2ccc(C)c(Cl)c2)cc1,–,·,·,·,·,
C=CCN(c1ccccc1)S(=O)(=O)c1cccc(C(=O)OCC(=O)NCCOC)c1,–,–,·,·,·,
CSc1cccc(CN2CCCC(CO)(Cc3cccc(Cl)c3)C2)c1 (stereo not drawn),-7,–,–,–,–,
O=C(C1=C[C@@H](c2csc3ccccc23)C[C@@H](OCc2ccc(CO)cc2)O1)N1CCOCC1,–,·,·,·,·,
SMILES,KCNQ2 inh,KCNQ2 pot,KCNQ2 inh conf,KCNQ1 spec,CHO parental ctr,others
O=C(Cc1ccccc1)Nc1cc(Cl)ccc1Sc1ccccc1,–,·,·,·,·,
O=[N+]([O-])c1ccc(N2CCc3ccccc3C2)cc1,-7.08,–,–,–,–,
COc1cc2cc(C(c3nnnn3C3CCCCC3)N(C)C3CCCCC3)c(=O)[nH]c2cc1OC (stereo not drawn),-11,–,–,–,–,
Cc1cccc(/C(N)=N/OC(=O)N2c3ccccc3Sc3ccccc32)c1,-6.8,–,–,–,–,
Cc1ccc(/C=C2/C(=O)ON=C2c2ccccc2)o1,-9,–,-24%,–,–,KCNQ2 inh confirm=–
CC1Cc2ccccc2N1C(=O)CCN1C(=O)C2C3C=CC(C3)C2C1=O (stereo not drawn),–,–,·,·,·,
CCCCOc1ccc(CNC(=S)N/N=C/c2ccc(OC)c(OC)c2)cc1,–,–,·,·,·,
COc1ccc(Cl)cc1NC(=S)NCCc1ccc(F)cc1,-8.7,–,-36%,-34%,-30%,KCNQ2 inh confirm=+
Cc1cccnc1NC1(C(F)(F)F)N=C(c2ccccc2)NC1=O (stereo not drawn),–,–,·,·,·,
COc1ccc(-c2[nH]ncc2-c2cnn(-c3ccccc3)c2)c(O)c1,-7.74,–,–,–,–,
CSCCC(NC(=O)COc1ccccc1)C(=O)N1CCCC(C(F)(F)F)C1 (stereo not drawn),-7,–,–,–,–,
CCN1CCc2nc3ccccc3c(C(=O)Nc3ccc(F)cc3)c2C1,-9.4,–,–,–,–,
Cc1ccc(OCCCCN2CCCCC2)c(C)c1,–,–,·,·,·,
COc1ccc(CNC(=S)NC2CCCC2)cc1,–,–,·,·,·,
O=c1c2ccccc2[nH]c(=S)n1CCN1CCCCC1,–,–,·,·,·,
